FBW7 activator – FBW7 E3 ligase activators, primary screen, biochemical, AlphaScreen, human | AlphaScreen FBW7–phospho-cyclin E peptide binding, activator screen | normalized activity (activation), % at 26.1 µM | hit rate 0.13% among 650,000 | F-box/WD repeat-containing protein 7 (Homo sapiens), Q969H0; in the data active means normalized activity above about 1.9%;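 further: purified mutant Fbw7 with reduced substrate affinity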
TEAD-YAP inh – TEAD-YAP interaction inhibition, primary screen, TEAD-YAP interaction inhibitor project, luminescence, HEK-TIYL cells; TEAD-Gal4/YAP UAS-luciferase luminescence; inhibition, % at 9.12 µM; hit rate 1.4% among 640,000; in the data active means inhibition above about 32%;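 further: 0% = median of test compound wells and 100% = reference inhibitor wells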
MITF inh – MITF inhibitors, primary screen, biochemical, AlphaScreen, human; AlphaScreen MITF homodimerization, bead proximity signal; inhibition, % at 2.6 µM; hit rate 0.91% among 650,000; AID 1259374, 2018; in the data active means inhibition above about 50%;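 further: 0% = vehicle wells with protein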
Target sequence (O75030 whole entry, looked up): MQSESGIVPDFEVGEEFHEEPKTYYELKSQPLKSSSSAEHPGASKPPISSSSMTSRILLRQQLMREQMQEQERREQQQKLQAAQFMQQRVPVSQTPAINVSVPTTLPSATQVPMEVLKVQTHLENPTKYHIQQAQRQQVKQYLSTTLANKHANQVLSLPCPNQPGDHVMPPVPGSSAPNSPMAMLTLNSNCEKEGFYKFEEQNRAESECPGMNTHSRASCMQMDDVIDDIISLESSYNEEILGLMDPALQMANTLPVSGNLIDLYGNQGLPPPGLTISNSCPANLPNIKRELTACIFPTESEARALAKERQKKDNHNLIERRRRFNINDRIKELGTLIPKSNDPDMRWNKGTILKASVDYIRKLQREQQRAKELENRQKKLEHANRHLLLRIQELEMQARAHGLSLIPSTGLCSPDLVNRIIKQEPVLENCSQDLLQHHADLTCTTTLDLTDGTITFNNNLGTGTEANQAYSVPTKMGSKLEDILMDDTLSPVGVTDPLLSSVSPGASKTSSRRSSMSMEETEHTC
GPR151 activ – activators of human GPR151, primary screen, cell-based, PathHunter beta-arrestin, luminescence; PathHunter beta-arrestin GPR151 cells; activation, % at 11.2 µM; hit rate 1% among 650,000; AID 1508602, 2020; in the data active means activation above about 4.9%;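 further: 0% = median of compound wells and 100% = cells with positive control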
GPR151 confirm – GPR151 activators, triplicate retest, confirmation, cell-based, PathHunter beta-arrestin, luminescence | activation, % at 11.2 µM | AID 1508609, 2020 | shares compounds with GPR151 activ | 6,700 tested, under 10 active | GPR151 PathHunter beta-arrestin cells, 90 min; % of EA-reagent control over plate median;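 active means mean percent activation across replicates above the confirmation screen cutoff of 4.91%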
GPR119 counter – GPR119 activators in beta-arrestin cells, counter-screen for GPR151 activator project, cell-based, PathHunter beta-arrestin, luminescence, triplicate; hit rate 0.3% among 6,700; shares compounds with GPR151 activ; activation, % at 11.2 µM; 90 min; 0 = compound-well median, 100 = enzyme-acceptor control;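 active means mean percent activation in the counterscreen above 29.09%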;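 further: counterscreen on off-target GPR119 to flag nonselective hits from the GPR151 activator screen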
An asterisk follows results filed as active; . = no result shown. Rows were chosen to be rich in hits. Some 3.4% of all compounds tested hit in one or more screens of this group.

SMILES	FBW7 activator	TEAD-YAP inh	MITF inh	GPR151 activ	GPR151 confirm	GPR119 counter
Cc1ccccc1C(=O)N(CCCCN1C(=O)c2ccccc2C1=O)c1ccc(Cl)cc1	0	-3	2	0	.	.
COc1ccc(/C=C2/C(=O)ON=C2c2ccccc2)cc1	0	-21	50	1	.	.
CN1C(=O)[C@H]2CN(C(=O)c3ccccc3)CCN2C(=O)[C@@H]1Cc1ccccc1	0	-11	9	5.3*	0	12
O=S(=O)(CCOc1ccccc1)N1CCN(c2ccccc2F)CC1	0	0	3	-1	.	.
Cc1ccc(-n2nc(C)cc2/N=C/N(C)C)cc1	0	3	9	5.4*	0	0
OCCC1CN(Cc2nc3ccccc3s2)CCN1Cc1cccs1 (stereo unspecified)	0	-8	-2	-2	.	.
O=C(NC(NC(=O)c1ccccc1F)c1ccc2c(c1)OCO2)c1ccccc1F	0	1	-3	11*	1	0
O=C1c2ccccc2-c2onc3c(N4CCOCC4)cc(NCCO)c1c23	-1	15	33	-2	.	.
Cc1cccc2c1NC(=O)/C2=C\C(=O)c1cccs1	0	7	-1	6.6*	0	1
Cc1cccnc1C(NC(=O)C1CCN(C(=O)c2ccno2)CC1)c1cccs1 (stereo unspecified)	0	1	20	-1	.	.
O=C(NCC1CCCN(Cc2ccc(CO)o2)C1)c1ccc(-c2ccccc2)cc1 (stereo unspecified)	0	-6	10	16*	0	-7
Cn1cc(-c2ccc(-c3ccnc(Nc4ccc(-n5cnc(N6CCOCC6)n5)cc4)n3)cc2)cn1	0	-5	6	-1	.	.
O=C(CCn1c(=O)[nH]c2ccccc2c1=O)N1CCCC1	0	4	6	1	.	.
COc1ccc(OC)c(C2CNC(=O)C2)c1 (stereo unspecified)	0	2	0	0	.	.
O=C(CNS(=O)(=O)c1ccccc1)Nc1cccc(F)c1	0	2	1	6.0*	0	-3
COc1ccc(N(CC(=O)Nc2ccccc2-c2ccccc2)S(C)(=O)=O)cc1	0	-1	3	15*	-1	-3
Cc1cc(/C=C(/C#N)c2nc3ccccc3[nH]2)c(C)n1-c1ccc(S(N)(=O)=O)cc1	0	-13	-4	0	.	.
CCOc1ccc(C(=S)N2CCCCC2)cc1	0	-19	-30	6.2*	0	-9
Cc1sc2nc(C3CC3)n(C3CCN(C(=O)Cc4ccsc4)CC3)c(=O)c2c1C	0	5	-6	0	.	.
NC(=O)c1cc2cc(Cl)ccc2oc1=Nc1ccccc1	0	7	6	5.8*	0	-3
O=C(CCCc1ccccc1)Nc1ccc(F)cc1	0	-90	-4	6.1*	-1	-13
CC1CN(CC(=O)N(CCO)Cc2ccccc2)Cc2cc(Cl)ccc2O1 (stereo unspecified)	0	0	-2	0	.	.
CCOC(=O)N1CCc2c(sc(NC(=O)CC)c2-c2nc3ccccc3s2)C1	0	10	19	-1	.	.
Cn1nccc1Nc1nc(C(=O)NCc2cccnc2)cs1	0	-3	-2	5.3*	-1	-13
COc1ccccc1Cn1c(=O)c2cccnc2n(CC(=O)Nc2ccccc2)c1=O	0	1	0	7.0*	-1	-8
SMILES	FBW7 activator	TEAD-YAP inh	MITF inh	GPR151 activ	GPR151 confirm	GPR119 counter
Cc1ccc(S(=O)(=O)N2CCn3cccc3C2c2ccc(F)cc2)cc1 (stereo unspecified)	0	-4	3	0	.	.
NC(=O)CSc1nnc2n(Cc3ccccc3)c3ccccc3n12	0	-7	-3	6.1*	1	-3
CCOC(=O)N1CCN(C(=O)C2c3ccccc3C(=O)N(C3CCCCC3)C2c2ccc(OC)cc2)CC1 (stereo unspecified)	0	-5	0	0	.	.
CCC(=O)NC(=S)Nc1ccc(NC(=O)c2ccc(OC)cc2)cc1	0	8	-9	6.6*	0	7
CCOc1ccc(CN2CCN(Cc3cnc(N(C)C)s3)CC2CCO)cc1 (stereo unspecified)	0	-6	-5	5.7*	0	0
O=c1c2ccccc2[nH]c(=S)n1-c1cccc2ccccc12	0	12	11	0	.	.
COc1cc(Nc2nc(Nc3ccncc3)nc3c2ncn3C2CCCCC2)cc(OC)c1OC	0	5	3	6.1*	0	0
O=C(/C=C/c1cccc2ccccc12)NCc1ccccc1	0	-7	15	5.0*	-1	-8
Cc1cc2nnc(SCC(=O)N3CCC(C)CC3)n2c(N)n1	0	-7	3	4.9*	1	-1
O=C(CSc1nc2[nH]ncc2c(=O)n1-c1ccccc1)Nc1ccc([N+](=O)[O-])cc1Cl	0	15	-2	-1	.	.
CC(C)NC(=O)C1CCN(C(=O)N2CCOc3ccccc32)CC1	0	-4	0	-1	.	.
CN1/C(=C\C=N\NC(=S)Nc2cccnc2)C(C)(C)c2ccccc21	0	29	3	7.4*	0	2
CC(C)OC(=O)c1cccc(C(=O)Oc2ccc(Br)cc2)n1	0	13	8	6.7*	-1	-8
CC(=O)c1oc2ccc3c(C)cc(=O)oc3c2c1C	0	2	3	0	.	.
O=C(CN(CCc1ccccc1)S(=O)(=O)c1cc(Cl)ccc1Cl)N1CCCC1	0	-3	21	18*	0	-13
O=C(Nc1nc(-c2cc3ccccc3oc2=O)cs1)c1ccc(S(=O)(=O)N2CCc3ccccc32)cc1	0	-19	-5	5.0*	0	4
Cc1ccc(NC(=O)c2cnn(-c3ccccc3)c2NC(=O)c2ccc(Cl)cc2)cc1	0	-14	2	5.6*	0	9
O=C(COc1ccccc1)Nc1ccc(Cl)cn1	0	-19	-1	7.8*	0	-5
O=C1CC[C@@H]2CN(Cc3cc(F)ccc3F)CC[C@@H]2N1CCCn1ccnc1	0	14	-7	0	.	.
Cc1cc2c(cc1S(=O)(=O)N(C)c1ccc(Br)cc1)OCC(=O)N2	0	2	14	10*	1	4
